The results in this text go back to PubChem BioAssay (NCI).

The panel holds about 83,000 compounds, 20% with a hit somewhere; the sample as a whole holds those more often.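 96-well plates, one dose, 48 hours. Percent growth reported; active if below 10.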 Unmarked numbers belong to inactive results. Active and inactive are the calls of the source.

Holding throughout (assay): NCI-60 one-dose screen, 48 h (100 = growth as untreated, 0 = no growth, -100 = all killed)
Settings in all cases: 10 µM unless noted

Assay [1] concerns SK-MEL-2 melanoma.
Assay [2] concerns EKVX NSCLC.
The subject of assay [3] is SN12C renal.
Assay [4] has as its system UO-31 renal.
Assay [5] has as its system TK-10 renal.
For assay [6], the system named is ACHN renal.
The test system of assay [7] is CAKI-1 renal.
Assay [8] relates to A498 renal.
The test system of assay [9] is CCRF-CEM leukemia.
Assay [10] relates to MOLT-4 leukemia.

Regarding `C=C1C(=O)O[C@H]2[C@H]1CC/C(COC(=O)/C=C\C(=O)NCc1ccc(Cn3c(=O)sn(CCCCl)c3=O)cc1)=C\CC[C@@]1(C)O[C@@H]21`, the growth was 83.4% in assay [1]; 94.1% in [2]; 64.9% in assay [3]; 53.1% in [4]; 57.7% in [5]; 40.2% in assay [6]. Moreover, the growth was 51.6% in assay [7], 103% in assay [8], 1.6% (active) in [9] and 60.7% in [10].

`Ic1ccc(Nc2nc3nonc3nc2Nc2ccc(I)cc2)cc1`: the growth is -55.2% (active) in assay [1]; 4.77% (active) in [2]; 7.43% (active) in assay [3]; -0.338% (active) in assay [4]; 2.2% (active) in assay [5]; 4.88% (active) in [6]. Moreover, the growth is 7.67% (active) in assay [7], -22% (active) in assay [8], -1.76% (active) in assay [9] and -29% (active) in [10].

Consider `CN(C)CCCC1(c2ccc(F)cc2)OCc2cc(-c3csc4ccccc34)ccc21` (stereo not given), for which the growth is 62.6% in assay [1]; 55.3% in assay [2]; 39.7% in [3]; 2.29% (active) in assay [4]; 62.1% in assay [5]; 0.407% (active) in assay [6]. Also, the growth in assay [7] was 4.7% (active); in assay [8], 90.2%; in assay [9], -14.3% (active); in assay [10], -15.6% (active).

As to `C=C1C(=O)O[C@H]2[C@H]1CC/C(COC(=O)NCc1ccc(Cn3c(=O)sn(-c4ccccc4)c3=O)cc1)=C\CC[C@@]1(C)O[C@@H]21`, the growth in assay [1] was 49.6%; in assay [2] it was 77.1%; in [3], 33.9%; in assay [4], 66.6%; in assay [5], 4.49% (active); in assay [6] it was 29.6%. The growth is 15.6% in assay [7], 127% in assay [8], -9.16% (active) in assay [9] and -5.87% (active) in assay [10].

As for `O=C(NCCN1CCOCC1)OCc1ccc2c(Cl)cc(Cl)c(O)c2n1`, the growth in [1] is 78.1%; in assay [2] it was 89.6%; in [3], 64.4%; in assay [4], 25.5%; in [5], 96.4%; in assay [6], 37.3%. The growth in assay [7] was 47.1%; in assay [8], 106%; in [9] it was 48.3%; in assay [10], 57.9%.

Consider `COc1ccc(-c2cc(C(=O)N3N=C(c4ccc(N)cc4)CC3c3ccc(Cl)cc3)c3cc(OC)ccc3n2)cc1` (stereo not given), for which the growth is 88.5% in assay [1]; 88.1% in assay [2]; 84.5% in [3]; 57% in [4]; 101% in assay [5]; 47% in assay [6]. The growth in [7] was 90.5%; in [8], 87.8%; in [9], 23.1%; in assay [10], 32.5%.

In the case of `Cc1ccc(S(=O)(=O)c2nc(-c3ccccc3)oc2SCC(N)=O)cc1`, the growth was 94.3% in [1]; 95.8% in assay [2]; 106% in [3]; 85.5% in assay [4]; 85.7% in [5]; 99.5% in assay [6]. The growth is 87.3% in assay [7], 80.3% in [8], 102% in [9] and 90.6% in [10].

As to `C/C(=C(\c1ccc(OCCN2CCCCCC2)cc1)c1ccc(OC(=O)c2ccccc2)cc1)c1ccc(Cl)cc1`, the growth in [1] was 63%; in [2], 68.6%; in assay [3] it was 47.1%; in assay [4], 26.7%; in [5], 70.4%; in [6] it was 77.1%. Moreover, the growth in assay [7] is 49.5%; in [8] it was 86.9%; in assay [9], 16%; in assay [10], 8.86% (active).

Turning to `COc1ccc(C(c2cc(OC)c(OC)c(OC)c2)N2CCCCC2)cc1` (stereo not given), the growth is 22% in assay [1]; 59.1% in assay [2]; 54.3% in assay [3]; 48.8% in assay [4]; 57.6% in [5]; 50.9% in assay [6]. For the same compound, the growth in assay [7] is 29.2%; in [8], 7.32% (active); in assay [9], 29.9%; in assay [10], 31.5%.

As to `CCN(CC)c1ccc(-c2cc(-c3cc(OC)c(OC)c(OC)c3)nc(N3CCC(O)CC3)c2C#N)cc1`, the growth is -66.6% (active) in [1]; 18.6% in assay [2]; 13.5% in [3]; -43.9% (active) in assay [4]; 3.06% (active) in assay [5]; 7.6% (active) in [6]. Also, the growth in [7] was -31.7% (active); in assay [8] it was 29%; in [9], 16.4%; in assay [10] it was 2.73% (active).

In the case of `CCOc1ccc(/C=C/C(=O)c2cccc(OCCCOc3cccc(C(=O)/C=C/c4ccc(OCC)cc4)c3)c2)cc1`, the growth is 106% in assay [1]; 76.9% in [2]; 79.5% in assay [3]; 73.4% in assay [4]; 120% in assay [5]; 79.4% in [6]. The growth was 78% in assay [7], 73.4% in [8], 67.9% in [9] and 73.5% in assay [10].

In the case of `N#CSc1c[nH]c2ccc(/C=C/C(=O)/C=C(O)/C=C/c3ccc4[nH]cc(SC#N)c4c3)cc12`, the growth is 34.2% in assay [1]; 28.8% in assay [2]; 18.4% in assay [3]; -40.1% (active) in [4]; 8.11% (active) in assay [5]; 0.691% (active) in assay [6]. The growth in assay [7] was 11.9%; in [8], 90.5%; in [9], 2.04% (active); in assay [10], -28.2% (active).

Take `COc1ccc2c(c1)oc1c(C)c3c(c(C)c12)C(=O)N(CCOS(C)(=O)=O)C3=O`: the growth was 101% in [1]; 107% in assay [2]; 94% in [3]; 88.2% in assay [4]; 124% in assay [5]; 97.1% in assay [6]. Moreover, the growth in [7] was 95.4%; in assay [8], 129%; in assay [9], 100%; in assay [10], 94.7%.
